Experimental data as given in PubChem BioAssay.
“And” between values parts separate entries of the source, which are not always exact repeats. Equal values may be shown once.

assay: growth inhibition, single agent or in combination, cell-based, chromothripsis tumors, cisplatin or BGB combos (AID 1671449); conditions: LFS_MB_P medulloblastoma cells, measured here: combination with BGB IC20, at 0.005 µM;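 also: cells exposed for 96 hours; 0% = vehicle DMSO and 100% = killing by high DMSO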

SMILES | inhibition
Cc1c(N)nc(C(CC(N)=O)NCC(N)C(N)=O)nc1C(=O)NC(C(=O)NC(C)C(O)C(C)C(=O)NC(C(=O)NCCc1nc(-c2nc(C(=O)NCCC[S+](C)C)cs2)cs1)C(C)O)C(O[C@@H]1O[C@@H](CO)[C@@H](O)[C@H](O)[C@@H]1O[C@H]1O[C@H](CO)[C@@H](O)[C@H](OC(N)=O)[C@@H]1O)c1cnc[nH]1 (stereo not given in full) | 28.9% and -33.7%
O=c1[nH]c(=O)n(C2OC(CO)C(O)C2O)cc1F (stereo not given) | -22.7%
O=P(O)(NCCCl)NCCCl | -18.1%
CC1(C)C(C(=O)Nc2ccc(S(=O)(=O)c3ccc(NC(=O)C4C(C)(C)C4(C)C)cc3)cc2)C1(C)C | -18.4%
CCC1(O)C(=O)OCc2c1cc1n(c2=O)Cc2cc3ccccc3nc2-1 (stereo not given) | -1.21% and 5.58%
NC(Cc1ccc(N(CCCl)CCCl)cc1)C(=O)O (stereo not given) | -25.1%
COc1cc([C@@H]2c3cc4c(cc3[C@H](O)[C@H]3COC(=O)[C@H]23)OCO4)cc(OC)c1O | -2.59% and -6.87%
COc1cc(C2c3cc4c(cc3C(O)C3COC(=O)C23)OCO4)cc(OC)c1OC (stereo not given) | -13.4%

same assay, conditions: LFS_MB_P medulloblastoma cells, measured here: combination with BGB IC40, at 0.005 µM

SMILES | inhibition
Cc1c(N)nc(C(CC(N)=O)NCC(N)C(N)=O)nc1C(=O)NC(C(=O)NC(C)C(O)C(C)C(=O)NC(C(=O)NCCc1nc(-c2nc(C(=O)NCCC[S+](C)C)cs2)cs1)C(C)O)C(O[C@@H]1O[C@@H](CO)[C@@H](O)[C@H](O)[C@@H]1O[C@H]1O[C@H](CO)[C@@H](O)[C@H](OC(N)=O)[C@@H]1O)c1cnc[nH]1 (stereo not given in full) | -4.08% and -32.1%
O=c1[nH]c(=O)n(C2OC(CO)C(O)C2O)cc1F (stereo not given) | -24.2%
O=P(O)(NCCCl)NCCCl | -19.6%
CC1(C)C(C(=O)Nc2ccc(S(=O)(=O)c3ccc(NC(=O)C4C(C)(C)C4(C)C)cc3)cc2)C1(C)C | -46.1%
CCC1(O)C(=O)OCc2c1cc1n(c2=O)Cc2cc3ccccc3nc2-1 (stereo not given) | -28.3% and -33.2%
NC(Cc1ccc(N(CCCl)CCCl)cc1)C(=O)O (stereo not given) | -17.8%
COc1cc([C@@H]2c3cc4c(cc3[C@H](O)[C@H]3COC(=O)[C@H]23)OCO4)cc(OC)c1O | 7.46% and -20.3%
COc1cc(C2c3cc4c(cc3C(O)C3COC(=O)C23)OCO4)cc(OC)c1OC (stereo not given) | -36%

same assay, conditions: LFS_MB_P medulloblastoma cells, measured here: combination with BGB IC40, at 0.05 µM

SMILES | inhibition
Cc1c(N)nc(C(CC(N)=O)NCC(N)C(N)=O)nc1C(=O)NC(C(=O)NC(C)C(O)C(C)C(=O)NC(C(=O)NCCc1nc(-c2nc(C(=O)NCCC[S+](C)C)cs2)cs1)C(C)O)C(O[C@@H]1O[C@@H](CO)[C@@H](O)[C@H](O)[C@@H]1O[C@H]1O[C@H](CO)[C@@H](O)[C@H](OC(N)=O)[C@@H]1O)c1cnc[nH]1 (stereo not given in full) | 1.25% and -43.8%
O=c1[nH]c(=O)n(C2OC(CO)C(O)C2O)cc1F (stereo not given) | -0.747%
O=P(O)(NCCCl)NCCCl | -1.01%
CC1(C)C(C(=O)Nc2ccc(S(=O)(=O)c3ccc(NC(=O)C4C(C)(C)C4(C)C)cc3)cc2)C1(C)C | -26.3%
CCC1(O)C(=O)OCc2c1cc1n(c2=O)Cc2cc3ccccc3nc2-1 (stereo not given) | -15.4% and -14.9%
NC(Cc1ccc(N(CCCl)CCCl)cc1)C(=O)O (stereo not given) | -29.1%
COc1cc([C@@H]2c3cc4c(cc3[C@H](O)[C@H]3COC(=O)[C@H]23)OCO4)cc(OC)c1O | 35.2% and -17%
COc1cc(C2c3cc4c(cc3C(O)C3COC(=O)C23)OCO4)cc(OC)c1OC (stereo not given) | 14.5%

same assay, conditions: LFS_MB_P medulloblastoma cells, measured here: combination with cisplatin, at 0.5 µM, stronger effect = higher value

SMILES | inhibition
Cc1c(N)nc(C(CC(N)=O)NCC(N)C(N)=O)nc1C(=O)NC(C(=O)NC(C)C(O)C(C)C(=O)NC(C(=O)NCCc1nc(-c2nc(C(=O)NCCC[S+](C)C)cs2)cs1)C(C)O)C(O[C@@H]1O[C@@H](CO)[C@@H](O)[C@H](O)[C@@H]1O[C@H]1O[C@H](CO)[C@@H](O)[C@H](OC(N)=O)[C@@H]1O)c1cnc[nH]1 (stereo not given in full) | -37.7% and -28%
O=c1[nH]c(=O)n(C2OC(CO)C(O)C2O)cc1F (stereo not given) | -21.6%
O=P(O)(NCCCl)NCCCl | -31.9%
CC1(C)C(C(=O)Nc2ccc(S(=O)(=O)c3ccc(NC(=O)C4C(C)(C)C4(C)C)cc3)cc2)C1(C)C | -30.9%
CCC1(O)C(=O)OCc2c1cc1n(c2=O)Cc2cc3ccccc3nc2-1 (stereo not given) | 109% and 46.9%
NC(Cc1ccc(N(CCCl)CCCl)cc1)C(=O)O (stereo not given) | -3.85%
COc1cc([C@@H]2c3cc4c(cc3[C@H](O)[C@H]3COC(=O)[C@H]23)OCO4)cc(OC)c1O | -26% and 12.8%
COc1cc(C2c3cc4c(cc3C(O)C3COC(=O)C23)OCO4)cc(OC)c1OC (stereo not given) | -15.6%

same assay, conditions: LFS_MB_P medulloblastoma cells, measured here: combination with cisplatin, at 5 µM, stronger effect = higher value

SMILES | inhibition
Cc1c(N)nc(C(CC(N)=O)NCC(N)C(N)=O)nc1C(=O)NC(C(=O)NC(C)C(O)C(C)C(=O)NC(C(=O)NCCc1nc(-c2nc(C(=O)NCCC[S+](C)C)cs2)cs1)C(C)O)C(O[C@@H]1O[C@@H](CO)[C@@H](O)[C@H](O)[C@@H]1O[C@H]1O[C@H](CO)[C@@H](O)[C@H](OC(N)=O)[C@@H]1O)c1cnc[nH]1 (stereo not given in full) | -0.936% and -58.3%
O=c1[nH]c(=O)n(C2OC(CO)C(O)C2O)cc1F (stereo not given) | 22.1%
O=P(O)(NCCCl)NCCCl | -32.1%
CC1(C)C(C(=O)Nc2ccc(S(=O)(=O)c3ccc(NC(=O)C4C(C)(C)C4(C)C)cc3)cc2)C1(C)C | -41.5%
CCC1(O)C(=O)OCc2c1cc1n(c2=O)Cc2cc3ccccc3nc2-1 (stereo not given) | 81.5% and 87.5%
NC(Cc1ccc(N(CCCl)CCCl)cc1)C(=O)O (stereo not given) | 7.41%
COc1cc([C@@H]2c3cc4c(cc3[C@H](O)[C@H]3COC(=O)[C@H]23)OCO4)cc(OC)c1O | 48% and 29.7%
COc1cc(C2c3cc4c(cc3C(O)C3COC(=O)C23)OCO4)cc(OC)c1OC (stereo not given) | 45.9%
